The results in this text go back to article PMC5540273 (PLoS ONE, 2017).

Among the test systems are FLT1; FLT3-autoinhibited; FLT3; FLT4; FRK; FYN; GAK; GRK1.
Settings in all cases: concentration: 1 μM, replicates: in singlicate; n = 1
The subject of another experiment is T1, GCN2(Kin.Dom.2,S808G).
T1 construct: gene EIF2AK4

The next experiment has as its system T2, GRK2.
T2 construct: gene ADRBK1
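Also: KINOMEscan kinase panel screen.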

Regarding `CNCc1ccc2nc(NC(=O)c3ccc(C(C)(C)C)cc3)cn2c1`, the “%Inh” value with FLT1 is given as 27%; in the experiment on FLT3-autoinhibited, 19%; in the experiment on FLT3, 66%; in the experiment on FLT4, 29%; in the experiment with FRK it was 1%; in the experiment on FYN it was 6%. The “%Inh” value is recorded as 5% in the experiment on GAK, 0% in the experiment on GCN2(Kin.Dom.2,S808G), 13% with GRK1 and 39% in the experiment on GRK2.
`CS(=O)(=O)CCNCc1nc(-c2ccc3ncnc(Nc4ccc5c(cnn5Cc5ccccc5)c4)c3c2)cs1.Cl.Cl` [GW569716]: the “%Inh” value in the experiment with FLT1 was found to be 20%; in the experiment with FLT3-autoinhibited, 0%; in the experiment on FLT3, 0%; in the experiment on FLT4 it was 0%; with FRK it was 9%; with FYN it was 0%. For the same compound, the “%Inh” value is reported as 0% with GAK, 1% with GCN2(Kin.Dom.2,S808G), 0% in the experiment with GRK1 and 0% with GRK2.
Turning to `COc1ccc(CSc2nnc(-c3ccc4c(c3)CCO4)o2)cc1`, the “%Inh” value with FLT1, with FLT3-autoinhibited, in the experiment on FLT3, with FLT4, in the experiment with FRK and in the experiment on FYN was 0% in each case. For the same compound, the “%Inh” value in the experiment with GAK is 0%; with GCN2(Kin.Dom.2,S808G), 33%; in the experiment with GRK1, 0%; with GRK2, 0%.
Consider `O=C(Nc1n[nH]c2nc(-c3cccs3)c(Br)cc12)C1CC1` [SB-735297], for which the “%Inh” value in the experiment with FLT1 is 8%; in the experiment with FLT3-autoinhibited, 19%; in the experiment with FLT3 it was 81%; in the experiment with FLT4, 0%; with FRK, 0%; in the experiment with FYN, 0%. The “%Inh” value was 0% with GAK, 0% in the experiment with GCN2(Kin.Dom.2,S808G), 10% in the experiment on GRK1 and 0% in the experiment on GRK2.
Regarding `COC(=O)C(NC(=O)NC1CCN(c2ccnc(Nc3ccc(F)cc3)n2)C1)c1ccccc1` (centres unmarked) [GSK1379712], the “%Inh” value worked out at 14% in the experiment on FLT1; 8% in the experiment with FLT3-autoinhibited; 0% in the experiment on FLT3; 0% in the experiment on FLT4; 0% in the experiment with FRK; 31% with FYN. The “%Inh” value is recorded as 0% in the experiment with GAK, 2% in the experiment with GCN2(Kin.Dom.2,S808G), 0% in the experiment with GRK1 and 4% in the experiment on GRK2.
